IL1B secr inh: inhibitors of inflammasome signaling (IL-1 beta secretion); activity change, % at 57.5 µM; AID 743279; THP-1 LPS/ATP IL-1B secretion, AlphaLISA, 16 h; hits give low values; 360,000 tested, 4.7% active; in the data active = activity change below about -50%; inconclusive = mostly about -30% to -49%
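Secreted IL-1B measured by AlphaLISA bead assay after 16 h compound exposure of THP-1 cells; compounds (final up to 57.5 uM) added 1 h before LPS (250 ng/mL) and ATP (1.25 mM) stimulation; lower signal means less secretion.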
HepG2 viability: kills HepG2 cells in TGF-b inhibitor counter-screen; AID 588856; HepG2 CAGA-GFP viability, ATP luminescence, 18 h; 410,000 tested, 0.76% active; Potency, µM (series often up to 46.1 µM), hits mostly cytotoxic
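CellTiter-Glo luminescence gave cytotoxicity after 18 hours at 37 degrees C. The cells were HepG2 CAGA-GFP in 1% FBS DMEM, stimulated with 500 pg/mL TGF-beta after compound addition. %Activity was normalised to no-cell wells (complete cell-killing) and DMSO (no toxicity), and curves were fitted and classified.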
TDP1 cell noCPT: qHTS for Inhibitors of human tyrosyl-DNA phosphodiesterase 1 (TDP1): qHTS in cells in absence of CPT; Potency, µM (top dose mostly 46.2 µM), hits mostly inhibitors; 420,000 tested, 15% active; DT40 Tdp1-/- hTDP1 cells, no CPT, ATP luminescence, 48 h; also: nearly all actives have a fitted effect of over 55% in size
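No-CPT arm: Tdp1-/-;hTDP1 DT40 cells (400/well) plus compounds, incubated ≥48 hr at 37 °C. Readout CellTiter-Glo luminescence.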
TDP1 cell CPT: DT40-hTDP1 cell growth loss with CPT. chicken DT40 Tdp1-/-;hTDP1 cells + 20 nM CPT, ATP luminescence, 48 h. Potency, µM (titrated, usually from 46.2 µM), usual class: inhibitors. 420,000 tested, 12% active; also: nearly all actives have a fitted effect of over 55% in size
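Chicken DT40 Tdp1-/- cells stably complemented with human TDP1 were seeded at 400 cells/well in medium containing 20 nM camptothecin, exposed to pin-transferred compounds, and grown at 37 °C for at least 48 hr. Viability was read as ATP luminescence.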
TDP1 block: TDP1 (human) enzyme inhibition; Q9NUW8; recombinant TDP1, AlphaScreen DNA substrate cleavage; Potency, µM (titrated, usually from 130 µM), hits mostly inhibitors; 350,000 tested, 0.28% active; AID 485290; also: nearly all actives have a fitted effect of over 40% in size
Target sequence (Q9NUW8 whole entry, looked up): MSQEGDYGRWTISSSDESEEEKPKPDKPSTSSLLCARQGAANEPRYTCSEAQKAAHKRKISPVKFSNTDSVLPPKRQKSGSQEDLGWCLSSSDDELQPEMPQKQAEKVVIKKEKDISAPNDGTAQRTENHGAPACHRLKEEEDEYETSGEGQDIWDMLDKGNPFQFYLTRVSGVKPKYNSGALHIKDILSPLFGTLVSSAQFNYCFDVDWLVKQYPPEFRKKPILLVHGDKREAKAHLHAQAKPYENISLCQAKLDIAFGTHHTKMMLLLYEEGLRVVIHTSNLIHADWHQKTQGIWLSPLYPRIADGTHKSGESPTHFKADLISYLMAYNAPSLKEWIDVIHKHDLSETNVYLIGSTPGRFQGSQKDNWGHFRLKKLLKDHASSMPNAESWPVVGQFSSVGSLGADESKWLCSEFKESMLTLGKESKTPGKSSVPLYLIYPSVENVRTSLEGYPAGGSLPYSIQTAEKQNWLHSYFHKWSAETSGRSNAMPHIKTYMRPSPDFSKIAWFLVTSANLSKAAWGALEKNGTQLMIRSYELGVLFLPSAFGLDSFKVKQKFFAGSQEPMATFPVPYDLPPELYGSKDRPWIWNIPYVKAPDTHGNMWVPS
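Tdp1 1 nM final; 15 min RT w/ cpd; substrate 15 nM, 5 min; beads 10 ug/ml, 10 min; AlphaScreen read. Neg ctrl: no enzyme.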
TGFb SMAD3 inh: inhibitors of TGF-b signaling; HepG2 CAGA-GFP TGF-b/SMAD3 reporter, GFP fluorescence, 18 h; TGF-beta stimulated, 500 pg/mL final; AID 588855; 410,000 tested, 1.2% active; Potency, µM (top dose mostly 46.1 µM), actives largely listed as inhibitors; also: nearly all actives have a fitted effect of over 65% in size
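Inhibition of TGF-beta-driven CAGA-GFP reporter expression in HEPG2 cells is measured by cellular GFP fluorescence after 18 h stimulation with 500 pg/mL recombinant TGF-beta in 1% FBS medium at 37 degrees C.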
Hits are given with their value; . = inactive; ? = inconclusive; / = not tested or not shown; [ ] = remark or other dose. Only some compounds are listed: those with a hit (about 19% of all), similar ones and a draw of the others. Unless noted, calls follow the shape of the dose curve; as a rule, active = well fitted curve in the direction sought with a large enough effect; inconclusive = small, poorly fitted or top-dose-only effect, or another doubt; inactive = no such curve, though single readings can be large; an effect the other way counts as inactive or inconclusive.

SMILES | IL1B secr inh | HepG2 viability | TDP1 cell noCPT | TDP1 cell CPT | TDP1 block | TGFb SMAD3 inh
CCOc1cc2c3c(c1)C1(Nc4ccccc4S1)C(=O)N3C(C)(C)CC2C (stereo unspecified) | . | . | ? | 18.4µM | . | 12.6µM
Cc1ccc(-n2ncc(C(=O)NCCN3CCN(C)CC3)c2C2CCN(C(=O)OC(C)(C)C)CC2)c(C)c1 | / | . | ? | . | . | .
O=C(Nc1ccc(F)cc1F)c1cc2ccc3cccnc3c2[nH]1 | / | . | ? | 2.9µM | . | .
O=C1CCc2cc(S(=O)(=O)Nc3ccccn3)ccc2N1 | / | / | / | / | . | /
COc1ccc(C)cc1NC(=O)c1cccc(C(=O)Nc2cc(C)ccc2OC)c1 | ? | . | 10.3µM | 14.6µM | / | .
CC(=O)c1ccc(NC(=O)C2CCN(c3nnc(C)c4c(C)n(-c5ccccc5)nc34)CC2)cc1 | / | . | 21µM | 15µM | . | ?
Cc1ccc(S(=O)(=O)Nc2ccc(Cl)cc2)cc1NC(=O)c1cc2c(s1)CCCC2 | -64 | . | ? | ? | . | 13µM
Cc1ccccc1Cn1c(SCc2ccc(C(=O)NC(C)c3ccccc3)cc2)nc2ccncc21 (stereo unspecified) | / | . | 16.4µM | 9.2µM | . | ?
CC1(C)C2CCC1(C)C(NC(=O)/C=C/c1ccccc1)C2 (stereo unspecified) | . | . | 18.4µM | ? | . | .
COc1ccc(C)cc1Nc1nc(N)c2cc(OC)c(OC)cc2n1 | -92.4 | . | 23.1µM | 4.61µM | . | ?
Cc1ccc(OCC(O)CN2CCN(c3ccccn3)CC2)c(C)c1 (stereo unspecified) | . | . | . | . | . | .
Cc1ccccc1C(=O)N1CCN(c2ccc(NC(=S)NC(=O)c3ccco3)cc2)CC1 | ? | . | 26µM | 23µM | / | ?
O=C(NC(CSCc1ccccc1)C(=O)N/N=C/c1ccc(O)cc1O)c1ccc([N+](=O)[O-])cc1 (stereo unspecified) | . | . | 4.5µM | 7.1µM | . | ?
Cc1ccc(S(=O)(=O)NC(C)(C)CSc2nnc(Nc3ccccc3)s2)cc1 | . | . | ? | 23µM | . | ?
COCCN1Cc2cccc(C(=O)Nc3ccc(Cl)cc3Cl)c2C1=O | / | . | ? | . | . | .
COc1ccc(C(CC(=O)NCc2ccc(Cl)cc2)N2Cc3ccccc3C2=O)cc1OC (stereo unspecified) | / | . | 13µM | 18.4µM | . | .
CCOC(=O)C1CCN(c2nc3ccccc3nc2C(C#N)C(=O)OCCOC)CC1 (stereo unspecified) | . | . | ? | ? | . | .
COc1ccc(CNC(=O)C(c2ccco2)N(Cc2cccs2)C(=O)Cc2cccs2)cc1 (stereo unspecified) | -51.7 | . | ? | ? | . | .
COc1ccc(CC(=O)N2N=C(C)CC2(O)C(F)(F)F)cc1OC (stereo unspecified) | . | . | . | . | . | .
CCC(C)[C@H]1CNC(=S)N1CCc1cc(C(F)(F)F)cc(C(F)(F)F)c1 (stereo partly specified) | -55 | . | 21µM | ? | . | ?
CN(CCO)C(=O)c1cn(C2CCCN(Cc3ccc4ccccc4c3)C2)nn1 (stereo unspecified) | / | / | . | . | / | /
COc1ccc(Cc2nnc(Nc3c(C)cccc3C)o2)cc1OC | . | . | . | . | . | .
Clc1ccc(-c2nnc(-c3ccccc3)c(-c3ccccc3)n2)cc1 | . | . | . | . | . | .
Cc1[nH]nc(Nc2ccc(C(C)C)cc2)c1[N+](=O)[O-] | -51.4 | . | ? | . | / | ?
COc1ccc(C(C)=NOC(=O)c2c(-c3ccccc3Cl)noc2C)cc1CN1CCOCC1 | ? | . | 7.3µM | ? | / | .
SMILES | IL1B secr inh | HepG2 viability | TDP1 cell noCPT | TDP1 cell CPT | TDP1 block | TGFb SMAD3 inh
CSCC[C@H](NC(=O)c1cccc(S(=O)(=O)N2CCCCC2)c1)c1nc2ccccc2[nH]1 | . | . | ? | ? | . | .
CN(C)C1=NC[C@H](Cc2ccccc2)N1CC1CCC(C(C)(C)C)CC1 (stereo partly specified) | . | . | 13µM | 20.6µM | / | .
O=c1c2c3nc4ccccc4nc3n(/N=C/c3ccccn3)c2ncn1-c1ccccc1 | ? | . | ? | 2.6µM | . | .
COc1ccc(-c2nn(-c3ccccc3)cc2/C=N/Nc2ccc3ccccc3n2)cc1OC | . | 4.5µM | 4.1µM | 3.3µM | . | ?
Cc1sc2nc(CN3CCCCC3)nc(Cl)c2c1C | -103 | . | 16µM | ? | . | ?
NCCc1c(-c2ccccc2)n(-c2ccccc2)c2ccccc12 | -97 | 20µM | ? | ? | . | ?
O=S(=O)(NCCN1CCOCC1)c1ccc(Cl)c(Cl)c1 | . | . | . | . | / | .
COc1ccc(N(CC(=O)NCCSC2CCCCC2)S(=O)(=O)c2ccc(C)cc2)cc1 | . | . | 23µM | . | . | .
N#Cc1ccccc1COC(=O)CCCC1=NS(=O)(=O)c2ccccc2N1 | . | . | . | . | . | .
Cc1ccc(-n2cc(-c3ccccc3)c3c(N4CCOCC4)ncnc32)cc1 | ? | . | ? | . | . | .
O=C(c1ccc(S(=O)(=O)N2CCOCC2)cc1)N(c1ccccn1)C1CCCCC1 | . | . | ? | ? | / | .
Fc1ccccc1NC(=S)N(CCN1CCCCC1)Cc1ccco1 | . | . | . | . | . | .
Cc1cc(NCCCO)n2c(nc3ccccc32)c1C#N | . | . | . | . | . | .
Cc1ccccc1OCC(=O)OCc1cc(=O)n2ccsc2n1 | / | . | ? | . | . | .
CC1CCc2nc(NC(=O)CN3CCOCC3)sc2C1 (stereo unspecified) | . | . | . | . | . | .
COC(=O)c1c(NC(=O)COC(=O)c2ccc(C)s2)sc2c1CCCCC2 | . | . | ? | . | . | .
CCOc1ccc(CCNC(=O)Cn2nc(C)n3c(cc4occc43)c2=O)cc1OCC | / | . | . | . | . | ?
CCOc1ccccc1C(=O)Nc1cc(-c2nc3cccnc3s2)ccc1C | / | . | 5.2µM | 8.2µM | . | /
Cc1ccc(C(=O)O/N=C/c2c(N3CCOCC3)n(C)c3ccccc23)cc1 | . | . | 4.1µM | 3.3µM | . | .
Cc1ccc(/C=C2\SC(=S)N(NS(=O)(=O)c3ccc(C)cc3)C2=O)cc1 | . | . | . | . | / | .
COc1ccc(NC(=O)C2CCCN(S(=O)(=O)c3ccccc3)C2)c(OC)c1 (stereo unspecified) | . | . | ? | ? | . | .
